Data: ChEMBL document CHEMBL1157539, “Thousands of chemical starting points for antimalarial lead identification” (Nature, 2010)

test system: HepG2; test: GSK_TCMDC: Percent inhibition of human HepG2 cell line. Test compounds present at 10uM.; format: functional

Row | SMILES | Inhibition [%]
1 | COc1ccc2ncc(OC)c(CCN3CC[C@@H](NCc4ccc5c(n4)NC(=O)CS5)[C@H](O)C3)c2n1 | 21
2 | Cc1nc(-c2cccc(C(=O)Nc3cnc4ccccc4c3)c2)no1.O=C(O)C(F)(F)F | 15
3 | CCN(CCCN1CCCCC1)c1cc(C)nc(Nc2ccc(Cl)cc2)n1.Cl | 23
4 | CC(CCc1ccccc1)NCC(O)c1ccc2c3c(cccc13)C(=O)N2C.Cl (configuration not stated) | 37
5 | O=c1cc(NCCCNCc2cc(Cl)cc(Cl)c2OCc2ccc(Cl)cc2)[nH]c2ccccc12 | 6
6 | Fc1ccc(NC(=S)NCCc2ccccc2)cc1 | 0
7 | Cl.Nc1ncc(Cc2cc(Cl)c(N)c3ncccc23)c(N)n1 | 5
8 | NC1CCCN(Cc2ccc(-c3ccc(-c4nc5ccccc5[nH]4)s3)cc2)C1.O=C(O)C(F)(F)F (configuration not stated) | 40
9 | O=C(Nc1ccccc1Cl)N(Cc1cc(Cl)cc(Cl)c1)CC(O)COc1ccc(Cl)c(F)c1 (configuration not stated) | 0
10 | Cl.N=C(N)Nc1nc(-c2ccc(NC(=N)N3CCC[C@H]3CN3CCCC3)cc2)cs1 | 6
11 | CCCCCn1c(Sc2ccc(C#N)c([N+](=O)[O-])c2)nnc1-c1ccc(Cl)cc1 | 18
12 | Cc1[nH]c(C)c(-c2ccc(-c3ccc(F)cc3)nc2)c(=O)c1Br | 15
13 | Cc1ccccc1C(=O)Nc1cccc(-c2nc3ncccn3c2C)c1 | 0
14 | Cc1cccc2nc(-c3cccc(-c4ccc(NC(=O)C5CCCO5)cc4)c3)[nH]c12 (configuration not stated) | 10
15 | COc1ccc(O)c(C(=O)c2cnc3c(c2)c(-c2ccc(F)cc2)c(C#N)c(=O)n3C)c1 | 7
16 | COc1ccc2[nH]ccc(=NN=Cc3ccccc3)c2c1 | 0
17 | CCOC(=O)c1c(C)n(-c2ccccc2)c2ccc(OC(=O)COc3ccc(Cl)cc3Cl)cc12 | 11
18 | COc1ccc(CCN(C)CCCN2CCC(NC(=O)c3cccc4c(=O)c5ccccc5sc34)CC2)cc1OC.O=C(O)C(=O)O | 67
19 | Cc1ccc(O)c(CN2CCCC(COC(c3ccc(F)cc3)c3ccc(F)cc3)C2)c1 (configuration not stated) | 19
20 | CC(C)CCN1CCC(Oc2ccc(NC(=O)c3cccs3)cc2Cl)CC1.O=C(O)C(F)(F)F | 31
21 | Cc1cc(O)c2c3c1C(=O)C=C1C3c3c(c(O)cc(O)c3C(=O)C1(C)C)C2=O (configuration not stated) | 45
22 | Cc1cc(NC(=O)Nc2ccc3ccn(C)c3c2)c2ccccc2n1 | 11
23 | O=C(Nc1ccc2c(c1)CCCN2S(=O)(=O)c1cccs1)c1cc([N+](=O)[O-])ccc1Cl | 29
24 | COc1cccc(C(=O)Nc2ccc(Nc3nc(C)cc(N4CCCCC4)n3)cc2)c1OC | 47
25 | Cc1ccc(CN(Cc2ccc(C(=O)N(C)C)cc2)Cc2ccc3c(c2)OCCO3)cc1C | 10
26 | COc1cccc(-c2ccc3c(-c4cccc(S(C)(=O)=O)c4)cnc(N)c3c2)c1 | 45
27 | Clc1cccc(C23N/C(=N\c4nc5ccccc5[nH]4)NC2(c2ccccc2)N/C(=N\c2nc4ccccc4[nH]2)N3)c1 (configuration not stated) | 0
